Bioassay records as filed in PubChem BioAssay.
This is a sample that favours compounds with a hit; in the whole collection about 1.8% have one here.
LYPLA1 counter: LYPLA1 inhibitors, primary screen, counter-screen for PME1 inhibitor project, biochemical, fluorescence polarization, FP-Rh probe ABPP; Acyl-protein thioesterase 1 (Homo sapiens), O75608; recombinant LYPLA1; inhibition, % at 5.9 µM; actives 0.16% (n = 320,000); AID 2174, 2009;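 active means inhibition above the mean of all tested compounds plus 3 SD, set per campaign, cut at about 14% in these data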;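 further: inhibitors block serine hydrolase probe labeling of LYPLA1 so polarization falls; 0% = enzyme with DMSO and 100% = wells lacking LYPLA1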
PAD4 FP inh: human PAD4 inhibitors, primary screen, biochemical, fluorescence polarization, 1536-well format | Protein-arginine deiminase type-4 (Homo sapiens), Q9UM07 | recombinant PAD4, RCA probe fluorescence polarization | inhibition, % at 6.36 µM | actives 0.41% (n = 330,000) | AID 485272, 2010;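 active means percent inhibition above a cutoff equal to the mean of all tested compounds plus 3 SD, cut at about 15% in these data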;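 further: 0% = PAD4 with RCA probe and DMSO and 100% = probe without PAD4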
Target sequence (Q9UM07 whole entry, looked up): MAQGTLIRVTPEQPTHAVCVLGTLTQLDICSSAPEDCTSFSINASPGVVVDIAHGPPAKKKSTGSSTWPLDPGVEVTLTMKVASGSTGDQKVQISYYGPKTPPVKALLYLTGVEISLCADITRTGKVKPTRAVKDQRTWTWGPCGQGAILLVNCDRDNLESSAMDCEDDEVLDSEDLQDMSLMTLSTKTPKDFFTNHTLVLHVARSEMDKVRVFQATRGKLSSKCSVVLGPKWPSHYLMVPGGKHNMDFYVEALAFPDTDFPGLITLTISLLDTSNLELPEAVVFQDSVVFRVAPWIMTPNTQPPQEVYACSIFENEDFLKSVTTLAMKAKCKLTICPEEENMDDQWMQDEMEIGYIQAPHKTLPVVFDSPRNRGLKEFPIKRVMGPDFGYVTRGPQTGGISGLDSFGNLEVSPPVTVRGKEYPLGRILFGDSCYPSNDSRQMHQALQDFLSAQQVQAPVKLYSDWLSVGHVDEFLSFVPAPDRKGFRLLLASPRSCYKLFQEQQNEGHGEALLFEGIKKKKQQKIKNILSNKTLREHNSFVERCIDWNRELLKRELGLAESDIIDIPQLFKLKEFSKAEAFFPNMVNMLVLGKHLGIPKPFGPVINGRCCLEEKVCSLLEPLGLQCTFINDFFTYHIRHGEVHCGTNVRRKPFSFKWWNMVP
LYPLA2 counter: LYPLA2 inhibitors, primary screen, counter-screen for PME1 inhibitor project, biochemical, fluorescence polarization, FP-Rh probe ABPP | actives 0.38% (n = 320,000) | recombinant LYPLA2 | inhibition, % at 5.9 µM;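 active means inhibition above the screen-wide mean plus 3 SD, limit set per campaign, cut at about 26% in these data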;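 further: 0% = LYPLA2 with DMSO and 100% = wells lacking LYPLA2 enzyme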
Fam108B counter: mouse Fam108B serine hydrolase inhibitors, primary screen, counter-screen for RBBP9 inhibitor project, biochemical, fluorescence polarization; recombinant Fam108B, FP-Rh probe fluorescence polarization; AID 1947, 2009; inhibition, % at 9.51 µM; actives 0.33% (n = 300,000);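 active means inhibition above the screen mean inhibition plus 3 SD, computed separately per campaign, cut at about 18% in these data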;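 further: inhibitors lower polarization as less probe binds the enzyme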
GSTO1 counter: inhibitors of recombinant GSTO1, primary screen, counter-screen for RBBP9 inhibitor project, biochemical, fluorescence polarization | Glutathione S-transferase omega-1 (Homo sapiens), P78417 | activity-based probe fluorescence polarization | inhibition, % at 5.96 µM | actives 1.1% (n = 300,000) | AID 1974, 2009;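 active means inhibition above the campaign mean inhibition plus 3 SD, cut at about 35% in these data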;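 further: 0% = GSTO1-1 with DMSO and 100% = wells lacking GSTO1-1 enzyme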
PME-1 inh: PME-1 inhibitors via competitive probe labeling, primary screen, biochemical, fluorescence polarization, FP-Rh probe, HTS | AID 2130, 2009 | inhibition, % at 5.9 µM | recombinant PME-1 | Protein phosphatase methylesterase 1 (Homo sapiens), Q9Y570 | actives 0.53% (n = 320,000);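 active means inhibition above the campaign mean of all compounds plus 3 SD, cut at about 26% in these data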;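 further: competitive labeling of PME-1 active site by serine hydrolase directed probe; 0% = PME-1 with DMSO and 100% = wells lacking PME-1 enzyme; inhibitors block probe labeling so polarization falls and inhibition rises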
Numbers without * were called inactive; · = no result given.

SMILES | LYPLA1 counter | PAD4 FP inh | LYPLA2 counter | Fam108B counter | GSTO1 counter | PME-1 inh
O=C(CF)NC(Nc1cccc2cccnc12)C(Cl)(Cl)Cl (stereo not drawn) | -2 | -1 | 6 | 3 | 12 | 36*
Cc1cccc(OP(N)(=O)Oc2cccc(C)c2)c1 | 1 | 0 | 4 | 1 | -4 | 8
COc1ccc(N2CC2c2ccncc2)cc1 (stereo not drawn) | 1 | 0 | 1 | 0 | 4 | 3
O=C1CN=C(c2ccccc2)c2oc3ccc(Br)cc3c2N1 | -4 | 2 | 3 | -1 | -6 | -3
C=CCN1C[C@@H](C)N(C(c2ccc(C(=O)N(CC)CC)cc2)c2cccc(OC)c2)C[C@@H]1C (stereo partly drawn) | 0 | 1 | 0 | 2 | 2 | 4
O=S(=O)(c1ccc(Cl)cc1)N1CC1c1ccccc1 (stereo not drawn) | 0 | 0 | 3 | -1 | 35* | -3
COc1cccc(OC)c1C1=NCC(=O)Nc2c1oc1ccc(Br)cc21 | -2 | -2 | -6 | -6 | 1 | 45*
O=C1NC(=S)NC(=O)C1=Cc1ccc2c(c1)CCN2CCCCl | -5 | 2 | -5 | 3 | 51* | 2
Cc1ccc(CC(=O)N2CCN(C)CC2)cc1 | -5 | 7 | 0 | 0 | 7 | 4
Nc1c(C(=O)NCc2ccco2)c2nc3ccccc3nc2n1CCN1CCOCC1 | 2 | 1 | 2 | 2 | -8 | 28*
O=C1NC(=O)C(=Cc2ccc(Oc3ccc([N+](=O)[O-])cc3)cc2)C(=O)N1 | 6 | -9 | 38* | 1 | 49* | -1
O=C(Nc1ccc2ccccc2c1)N1C[C@H]2C[C@@H](C1)c1cccc(=O)n1C2 | -1 | 2 | -1 | -1 | 8 | 3
Cc1ccc(S(=O)(=O)N2CCCCC2)cc1NC(=O)CN1CC=C(c2ccccc2)CC1 | -1 | 3 | -8 | 0 | -1 | 75*
CCN(CC)S(=O)(=O)c1cc(NC(=O)C(C)N2CC=C(c3ccccc3)CC2)ccc1C (stereo not drawn) | -6 | 1 | -13 | -13 | -6 | 47*
O=c1[nH]c(=S)[nH]c(O)c1N=Nc1ccc(S(=O)(=O)N2CCc3ccccc32)cc1 | -1 | -9 | -5 | 10 | -10 | 36*
COc1ccc(C(O)P(=O)(Oc2ccccc2)Oc2ccccc2)cc1 (stereo not drawn) | 2 | -5 | -6 | 3 | 21 | 38*
Nc1c(C(=O)NC2CCCC2)c2nc3ccccc3nc2n1CC1CCCO1 (stereo not drawn) | -4 | 19* | -7 | 4 | 66* | 13
COc1ccccc1-n1c(O)c(/C=N/NC(=S)Nc2ccccc2)c(=O)[nH]c1=S | -4 | -3 | -5 | -1 | -11 | -5
O=C(CN1CC=C(c2ccccc2)CC1)Nc1cc(Cl)ccc1Cl | -3 | 0 | -2 | -5 | 0 | 9
CN(C)[C@@H]1C(=O)C(C(N)=O)=C(O)[C@@]2(O)C(=O)C3=C(O)c4c(O)ccc(Cl)c4[C@@](C)(O)[C@H]3C[C@@H]12 | 2 | -4 | 12 | -1 | 45* | 1
O=c1c2ccccc2nc(CSc2ncnc3nc[nH]c23)n1-c1ccc(Cl)c(Cl)c1 | 0 | -1 | -3 | 3 | 18 | 1
Cc1cc(C(=O)Nc2ccccc2)nn1C(C)(C)C | -1 | 3 | 0 | 3 | 7 | -1
O=c1[nH]c(=S)[nH]c(O)c1N=Nc1ccc(SC(F)F)cc1 | 2 | -1 | 1 | 0 | 3 | -3
CN1CCN(c2ccc([N+](=O)[O-])c3no[n+]([O-])c23)CC1 | -16 | -10 | -29 | -22 | 47* | -28
CP(=O)(Nc1ccccc1)C(Cl)(Cl)Cl (stereo not drawn) | 5 | -2 | 9 | 4 | 4 | 5
SMILES | LYPLA1 counter | PAD4 FP inh | LYPLA2 counter | Fam108B counter | GSTO1 counter | PME-1 inh
NP(=O)(OCC(F)(F)F)Oc1ccc(Cl)cc1 (stereo not drawn) | 2 | 3 | 1 | 4 | 4 | 28*
O=C(CN1CC=C(c2ccccc2)CC1)Nc1c(Cl)cccc1Cl | 0 | 3 | -1 | 8 | 1 | 36*
COCCCNC(=O)c1c(N)n(Cc2ccco2)c2nc3ccccc3nc12 | -3 | -10 | -7 | -1 | 5 | -12
CC(C)C(=O)c1cn(Cc2ccccc2C#N)c2ccccc12 | 0 | -12 | -4 | -1 | 9 | 39*
Cc1oc(-c2ccccc2)nc1CN1C(=O)CN=C(c2ccccc2)c2ccccc21 | 4 | 6 | -3 | 1 | -1 | 32*
COc1c2c(cc3c1OCO3)CCN(C)C2 | 0 | 0 | 1 | -1 | 7 | -4
CCCNC(=O)c1c(N)n(CC2CCCO2)c2nc3ccccc3nc12 (stereo not drawn) | 2 | -19 | 5 | 3 | 35* | 12
COc1ccc(-c2nn(Cc3ccccc3)cc2C(=O)NC2CC2)cc1OC | 2 | -3 | 6 | · | · | -10
COc1ccccc1N1C(=O)NC(=O)/C(=C/c2ccc([N+](=O)[O-])s2)C1=O | 2 | -6 | 1 | 25* | 42* | -1
CN1CCN(C(=O)COc2ccc(S(=O)(=O)NC3CCCCC3)cc2Cl)CC1 | -1 | -2 | 3 | 1 | 2 | 3
CN1C(=O)C(Cc2ccc3c(c2)OCO3)C(=O)N(C)C1=O | 4 | -2 | 7 | 1 | 41* | 6
O=C1NC(=S)N(c2ccc(F)cc2)C(=O)/C1=C/c1ccco1 | -11 | -11 | 7 | 52* | 3 | -17
CCOc1ccc2c(c1)c(C(C)=O)c(C)n2Cc1ccco1 | -1 | -3 | 3 | 3 | 4 | 3
CN(C)C1(CNC(=O)c2cc(S(=O)(=O)N3CCOCC3)c(Cl)cc2Cl)CCCCC1 | -2 | -2 | -3 | 3 | 7 | 0
CCOC(=O)C(NC(=O)CC)(Nc1ccc(C(O)(C(=O)OCC)C(F)(F)F)cc1C)C(F)(F)F (stereo not drawn) | -4 | -2 | 0 | -5 | 7 | 1
CCCCCn1c(N)c(C(=O)NCCN2CCOCC2)c2nc3ccccc3nc21 | 2 | -3 | -6 | 8 | 4 | 10
CC[C@H](C)/C=C(C)/C=C/C1=CC2=C(Cl)C(=O)[C@@](C)(OC(C)=O)C(=O)C2=CO1 | 1 | 9 | 10 | 12 | 36* | 1
